Records with an inconclusive call do not appear. Where a call stands in place of a potency, no number is given. A number with no mark means an inactive call. Activity calls are given as the source filed them. Calls follow the shape of the dose curve; as a rule, active = well fitted curve in the direction sought with a large enough effect; inconclusive = small, poorly fitted or top-dose-only effect, or another doubt; inactive = no such curve, though single readings can be large; an effect the other way counts as inactive or inconclusive.
Experiments:
[1] = Viability qHTS for spleen associated tyrosine kinase inhibitor (SYKi) naive MV4-11 cells (AID 1963823); also: nearly all actives have a fitted effect of over 40% in size; also: potency is read from the fitted curve at half-maximal effect
Method in brief: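 Compounds were dispensed acoustically onto plates, MV4-11 cells (SYKi-naive) added at 500 per well, and plates incubated 72 hr at 37 C. CellTiter-Glo was added and luminescence measured after 10 min.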

[2] = target: Cytochrome P450 3A7 (Homo sapiens) (UniProt P24462); experiment: Cytochrome P450 family 3 subfamily A member 7 (CYP3A7) small molecule antagonists: luciferase biochemical qHTS assay (AID 1963596); also: nearly all actives have a fitted effect of over 40% in size; also: potency is read from the fitted curve at half-maximal effect
Method in brief: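 Luminescence read-out (relative luminescence units) after 20 min with detection reagent, which stops the reaction. Enzyme, proluciferin substrate and compound preincubated 10 min, RT; NADPH regeneration system then started 1 h reaction. Ketoconazole as positive control.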

[3] = Cellular viability qHTS for adrenocortical cancer (ACC) cell line SW-13 (AID 1963989); settings: SW-13 ACC cells viability, CellTiter-Glo, 48 h; activity (max response): active compounds read low;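 also: cells grown in serum-free medium with ITS supplement; nearly all actives have a fitted effect of over 65% in size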
Method in brief: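 Compound titrations (up to 46 uM final, in DMSO) were applied to SW-13 cells for 48 h at 37C/5% CO2. Reading used CellTiter-Glo after 20 min at room temperature; fitted curves yielded IC50 and efficacy.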

[4] = Cellular viability qHTS for adrenocortical cancer (ACC) cell line NCI-H295R (AID 1963990); also: nearly all actives have a fitted effect of over 60% in size
Method in brief: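 Readout: CellTiter-Glo luminescence, 20 min RT. Exposure: 48 h, 37C/5% CO2. Cells: NCI-H295R, ITS-DMEM serum-free. Range: up to 46 uM. Analysis: 4PL fit, IC50 plus efficacy.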

Cytochrome P450 3A7 (Homo sapiens), sequence (P24462 whole entry, looked up): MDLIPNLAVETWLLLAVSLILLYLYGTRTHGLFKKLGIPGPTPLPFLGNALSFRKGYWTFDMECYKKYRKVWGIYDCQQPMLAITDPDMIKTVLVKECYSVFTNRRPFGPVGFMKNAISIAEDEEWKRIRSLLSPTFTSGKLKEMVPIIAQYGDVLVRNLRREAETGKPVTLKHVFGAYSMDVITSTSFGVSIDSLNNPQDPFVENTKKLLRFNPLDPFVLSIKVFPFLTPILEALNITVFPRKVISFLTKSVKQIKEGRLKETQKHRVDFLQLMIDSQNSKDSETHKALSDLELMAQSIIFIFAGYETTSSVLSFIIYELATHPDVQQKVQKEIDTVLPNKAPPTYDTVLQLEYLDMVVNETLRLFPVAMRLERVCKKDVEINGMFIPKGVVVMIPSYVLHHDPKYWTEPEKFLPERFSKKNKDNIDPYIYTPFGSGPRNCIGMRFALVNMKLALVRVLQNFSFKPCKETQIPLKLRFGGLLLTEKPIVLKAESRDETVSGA

Row | Structure (SMILES) | Potency [1] | Potency [2] | activity (max response) [3] [%] | Potency [4]
1 | C[C@H]1O[C@@H](O[C@H]2CC[C@]3(C=O)C4CC[C@]5(C)[C@@H](C6=CC(=O)OC6)CC[C@]5(O)[C@@H]4CC[C@]3(O)C2)C[C@@H](O)[C@@H]1O (stereo not given in full) | 0.0563 µM (active) | – | – | –
2 | COP(=O)(OC)OC=C(Cl)Cl | – | inactive | 13.5 | inactive
3 | NC(=O)[C@@H](CC1CC1)[C@@H](CCC(F)(F)F)C(=O)N[C@H]1N=C(c2ccccc2)c2cccc(F)c2NC1=O | – | inactive | -14.1 | inactive
4 | CC1Sc2c(C(=O)O)c(=O)c3cc(F)c(N4CCNCC4)cc3n21 (stereo not given) | – | inactive | 7.63 | inactive
5 | CC(=O)OC1CC(O)C(C)(C)C2CC(OC(C)=O)C3(C)C(CCC4(C)C(c5ccoc5)C(=O)C5OC543)C12C (stereo not given) | inactive | – | – | –
6 | CC(C)C1(OO)C=C2C(=O)CC3C(C)(C(=O)O)CCCC3(C)C2CC1 (stereo not given) | inactive | – | – | –
7 | COc1ccc2c3c1O[C@H]1[C@H](O)CC[C@H]4[C@@H](C2)N(C)CC[C@@]341 | – | inactive | -5.89 | inactive
8 | O=S(=O)(c1ccc(Cl)cc1)c1ccc(Cl)cc1 | – | 2.02 µM (active) | – | inactive
9 | O=C1CN=C(c2ccccc2)c2cc([N+](=O)[O-])ccc2N1 | – | inactive | -7.73 | inactive
10 | Fc1cc(Br)ccc1CBr | – | inactive | 13.3 | inactive
11 | C=C(CO)[C@@]12O[C@@H]1[C@@]1(C)C(=CC2=O)CC[C@@H](O)[C@@H]1C | 8.2 µM (active) | – | – | –
12 | CC[C@H]1C2CC3[C@@H]4N(C)c5ccccc5[C@]45C[C@@H]([C@H]2[C@H]5O)N3[C@@H]1O | inactive | – | – | –
